In the library only some 5% were active in any assay of this set; here they are far more common.
CHT block: inhibitors of human choline transporter CHT; CHT-expressing cells, membrane potential dye, choline response; stronger effect = lower value; hit rate 0.86% among 310,000; AID 488975; B-score at 10 µM;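 active = B-score over 3 SD under the library average, and starting fluorescence ratio not unusually high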;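 also: choline stimulus applied at its EC90 after an EC20 pre-addition; B-score computed on integrated fluorescence ratio after choline addition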
ALR inh: human ALR oxidase inhibition via reduced H2O2; hit rate 3.8% among 290,000; purified ALR, DTT oxidation, H2O2 HRP-luminol luminescence; inhibition, % (concentration not given with the values);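 active = mean replicate inhibition above about 79%, with every replicate also reaching it, limit read from the data; inconclusive = only one of the two criteria met; inactive = mean below limit and not every replicate reaching it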
Target sequence (P55789 whole entry, looked up): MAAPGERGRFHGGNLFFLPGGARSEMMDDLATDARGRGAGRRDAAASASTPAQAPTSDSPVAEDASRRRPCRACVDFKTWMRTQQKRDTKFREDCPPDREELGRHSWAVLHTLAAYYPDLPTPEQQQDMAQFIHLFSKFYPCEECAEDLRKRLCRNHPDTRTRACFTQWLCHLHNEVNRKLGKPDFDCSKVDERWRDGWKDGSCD
CHT allo act: human CHT allosteric activation. AID 488977. CHT-expressing cells, membrane potential dye, choline EC20; stronger effect = higher value; LV-AA mutant CHT in HEK293 cells. hit rate 0.49% among 310,000. B-score at 10 µM. Q9GZV3;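 active = initial fluorescence not abnormally high and integrated response B-score, plate-corrected, over 3 SD above library mean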
AI-2 QS mod: Vibrio harveyi AI-2 quorum sensing modulation | Vibrio harveyi JMH597 AI-2 luminescence/OD600 ratio, 9 h; stronger effect = lower value; strain lacks LuxN and CqsS sensors; 0 = neutral-control median | activity change, % at 7.5 µM | hit rate 0.4% among 300,000 | AID 2094; in the data active = activity change below about -75%, passing the limit was not always enough; inconclusive = no clear call, values can overlap the other calls;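 also: luminescence divided by OD600 gain over 9 h not by final OD600 alone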
PREPL inh: inhibits the human prolyl oligopeptidase-like enzyme | inhibition, % at 5.96 µM | hit rate 0.68% among 320,000 | recombinant PREPL, fluorescence polarization activity-based probe | AID 2751 | Q4J6C6; in the data active = inhibition above about 43%;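 also: 0% = enzyme with DMSO and 100% = wells lacking enzyme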
JMH597 growth rt: retest: inhibitors of Vibrio harveyi JMH597 growth. OD600 absorbance, 9 h; lacks LuxN and CqsS sensors. shares compounds with AI-2 QS mod. hit rate 1% among 750. growth inhibition, % at 7.5 µM;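 active = every replicate shows growth inhibition above 50%; inconclusive = at least half, but not all, replicates pass that cutoff; inactive = fewer than half of replicates pass it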
BB721 lum counter: retest counter-screen: lowers luminescence of constitutive-QS Vibrio harveyi BB721; shares compounds with AI-2 QS mod; inhibition, % at 7.5 µM; AID 2727; 9 h; hit rate 95% among 750;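 active = inhibition above about 80% in every replicate, not just on average, limit read from the data; inconclusive = at least half of replicates past the limit, but not all; inactive = fewer than half of replicates past the limit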
BB721 growth rt: retest: blocks Vibrio harveyi BB721 growth | shares compounds with AI-2 QS mod | hit rate 3% among 750 | OD600 absorbance, 9 h | growth inhibition, % at 7.5 µM;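 active = every replicate shows growth inhibition above 50%; inconclusive = at least half but not all replicates above 50% inhibition; inactive = under half of replicates above 50% inhibition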
JMH597 AI-2 mod: Vibrio harveyi AI-2 signaling luminescence modulation – JMH597 strain, confirmation; shares compounds with AI-2 QS mod; hit rate 97% among 750; Vibrio harveyi JMH597 AI-2 quorum sensing luminescence, 9 h; luxN and CqsS knockout, AI-2 only; inhibition, % at 7.5 µM;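 active = every replicate shows more than 75% inhibition of signal versus neutral control wells; inconclusive = half to three quarters of replicates exceed 75% inhibition; inactive = fewer than half of replicates exceed 75% inhibition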
* hit, by the source's call; i = inactive; ? = inconclusive; . = no result shown.

SMILES	CHT block	ALR inh	CHT allo act	AI-2 QS mod	PREPL inh	JMH597 growth rt	BB721 lum counter	BB721 growth rt	JMH597 AI-2 mod
CCCCCC(=O)NC(=S)Nc1cccc(C(C)=O)c1	i	-4	i	-95*	-2	-14	95*	19	96*
COc1cc(OC)c(NS(=O)(=O)c2c(C(=O)N3CCCCC3)c(C)n(C)c2C)cc1Cl	i	-12	i	1	-5	.	.	.	.
CC(=O)c1cccc(NC(=O)COC(=O)c2ccccc2C)c1	i	-1	i	-90*	6	4	98*	-8	99*
O=C(COC(=O)CSc1ccc([N+](=O)[O-])cc1)NCc1ccco1	i	1	i	26	2	.	.	.	.
Cc1cc(=O)oc2cc(OCC3CC(c4ccccc4)=NO3)ccc12 (centres undefined)	i	-4	i	-86*	-17	21	95*	35	96*
CCN(CC)S(=O)(=O)c1ccc(N=Nc2cc(C)cc(Br)c2O)cc1	i	-10	i	18	7	.	.	.	.
C#CCOn1c(-n2nc(C)cc2C)nc2ccccc2c1=O	i	-9	i	20	1	.	.	.	.
O=C(CCC1CCCCC1)Nc1ccccc1O	i	91*	i	-85*	23	24	94*	24	94*
C=CCOc1c(Br)cc(CNc2ccc3[nH]c(=O)[nH]c3c2)cc1OCC	i	?	i	38	6	.	.	.	.
O=C(Nc1ccc(Cc2ccncc2)cc1)c1ccc(Br)o1	i	2	i	-81*	-1	-13	88*	-47	94*
CCOC(=O)c1ccc(Oc2nc(OC)cc(OC)n2)cc1	i	-1	i	-7	3	.	.	.	.
COc1ccc(NC(=O)c2cncc(Br)c2)cc1S(=O)(=O)N1CCCCC1	i	-14	i	50	-1	.	.	.	.
O=C(/C=C/c1cccs1)NCc1cccs1	i	-9	i	-83*	11	9	92*	6	92*
COc1ccc(-c2nc(CS(=O)(=O)CC(=O)NCCc3ccc(C)cc3)c(C)o2)cc1	i	-21	i	23	-7	.	.	.	.
OCc1ccccc1O[C@@H]1O[C@H](CO)[C@@H](O)[C@H](O)[C@H]1O	i	5	i	8	15	.	.	.	.
CCc1ccc(NC(=O)COc2ccc(Br)cn2)cc1	i	.	i	-84*	0	-16	95*	1	96*
NS(=O)(=O)c1cccc(NC(=O)Cn2cnc3ccccc3c2=O)c1	i	-3	i	-85*	2	18	93*	-3	95*
O=C(Nc1ccc(Nc2ccccc2)cc1)c1ccccc1F	i	99*	i	-86*	23	38	94*	20	94*
CCc1ccc(OCC(=O)Nc2ccncc2)c(Br)c1	i	-16	i	-81*	-14	30	?	-22	100*
Cc1ccc(CNc2nc3c([nH]2)c(=O)n(C)c(=O)n3C)cc1	i	2	i	-6	13	.	.	.	.
CCOc1ccc(NS(=O)(=O)c2ccc(N)cc2)cc1	i	2	i	?	-10	34	99*	2	100*
O=C(CNC(=O)c1ccccc1)NCCc1ccc(O)c(O)c1	i	.	i	1	25	.	.	.	.
COc1ccc(CCNC(=O)c2ccc(=O)[nH]c2)cc1OC	i	21	i	27	-2	.	.	.	.
O=C1SC(SCc2ccccc2)=N/C1=C\c1ccc(C(=O)O)cc1	i	36	i	21	6	.	.	.	.
COC(=O)c1ccc(Oc2ccc(C(C)(C)C)cc2)c([N+](=O)[O-])c1	i	-7	i	?	-8	32	84*	?	91*
SMILES	CHT block	ALR inh	CHT allo act	AI-2 QS mod	PREPL inh	JMH597 growth rt	BB721 lum counter	BB721 growth rt	JMH597 AI-2 mod
COc1ccccc1CNC(=O)c1ccc(S(=O)(=O)N(C)C)cc1	i	-5	i	-80*	6	-5	84*	0	90*
CCc1nnc(NC(=O)c2ccc(COc3cccc(C)c3)o2)s1	i	.	i	14	-7	.	.	.	.
CC(C)CCNC(=O)NC(=O)COc1ncnc2sccc12	i	-3	i	-81*	6	-6	96*	5	97*
Cc1ccccc1OCCC(=O)Nc1ccc(F)c(Cl)c1	i	-34	i	-93*	-15	22	97*	31	98*
Cc1ccc(NC(=O)CCOc2ccccc2C)cc1C	i	1	i	-78*	-8	39	92*	31	93*
Nc1nc(SCC(=O)Nc2ccc(Oc3ccccc3)cc2)n[nH]1	i	-2	i	-90*	-4	23	95*	19	97*
O=C(CN1C(=O)NC2(CCCCC2)C1=O)Oc1ccc2c(C(F)(F)F)cc(=O)oc2c1	i	6	i	35	0	.	.	.	.
O=C(NNc1nc(-c2ccc(Br)cc2)cs1)c1ccco1	i	-10	i	-85*	22	63*	95*	69*	97*
COc1ccc(/C=N/Nc2nc3ccccc3s2)cc1O	.	.	.	14	.	.	.	.	.
CCOc1cc2sc(N3CCC(C(=O)NCCCN4CCCC4=O)CC3)nc2cc1Br	i	-15	i	-2	12	.	.	.	.
CC(=O)Nc1ccc(C(=O)OCc2ccc(Br)cc2)cc1	i	-4	i	-89*	-23	10	96*	?	95*
Cc1ccc(OCc2nc(-c3cccnc3)no2)cc1C	i	0	i	-94*	7	2	98*	3	99*
Cc1cccc(-c2noc(CCc3ccccc3)n2)c1	i	.	i	-78*	-9	17	94*	0	96*
CCCNC(=S)N1CCC(C(=O)c2ccc(Cl)cc2)CC1	i	-3	i	.	-4	.	.	.	.
CC(C)(C)c1ccc(/C=C/C(=O)N2CCCCC2)cc1	.	.	.	-86*	.	12	94*	13	97*
COc1ccc(/C=C/C(=O)c2ccc(O)cc2)cc1	i	97*	i	-93*	5	22	97*	6	97*
O=C(COc1ccc(Br)cc1CO)N1CCCc2ccccc21	i	-67	i	.	-4	.	.	.	.
CC1=NN(C(=O)CSCc2ccccc2)C(O)(c2ccc(F)cc2)C1 (centres undefined)	i	-3	i	11	-14	.	.	.	.
Cc1cc(OCC(=O)Nc2ccncc2)cc(C)c1Cl	i	2	i	-36	-9	.	.	.	.
CC(=O)c1cccc(NC(=O)CSC(=O)c2ccccc2)c1	i	99*	i	-87*	-28	11	95*	0	97*

High-throughput results from PubChem BioAssay.
